Experimental data published in the supplement of paper PMC13380429.
Values without a mark were called inactive.

What follows are compounds tested on Vero E6 infected with SARS-CoV-2 (assay: SARS-CoV-2 infection rate relative to infected DMSO; higher = more infection, active = 60 or less). Settings: 24 h.

| SMILES | SARS-CoV-2 infection rate [%] |
| --- | --- |
| Cn1ccc2cc(NC(=O)Nc3cccnc3)ccc21 (10 µM) | 117 |
| NC(=O)c1ccc(N(C(N)=O)c2c(F)cccc2F)nc1-c1ccc(F)cc1F (10 µM) | 111 |
| C[C@H](N)C(=O)O [L-alanine] (10 µM) | 111 |
| O=C(O)CCN(O)C(=O)CCCCCCCCC1CC1 (10 µM) | 102 |
| CCCCOCCOc1nc(-c2ccc(C(=O)O)c(F)c2)sc1C (10 µM) | 108 |
| CC(C)C(=O)Nc1ncc(-c2cc(C(F)F)nn2-c2c(Cl)cccc2Cl)s1 (10 µM) | 108 |
| Cc1cc2c(C(C)C)c(O)c(O)c(C=O)c2c(O)c1-c1c(C)cc2c(C(C)C)c(O)c(O)c(C=O)c2c1O [gossypol] (0.833333 µM) | 104 |
| CN(C)[C@@H]1C(O)=C(C(N)=O)C(=O)[C@@]2(O)C(O)=C3C(=O)c4c(O)cccc4[C@@](C)(O)[C@H]3[C@H](O)[C@@H]12 [oxytetracycline] (10 µM) | 106 |
| Cc1ccccc1CN1C(=O)C2=C(CCN(Cc3ccccc3)C2)N2CCN=C12 (0.833333 µM) | 82 |
| CCCCNNC(=O)c1ccc(Br)cc1 (0.833333 µM) | 116 |
| O=C(O)c1ccc(O)c2ncccc12 (10 µM) | 102 |
| O=C(Nc1cccc(C(F)(F)F)c1)Nc1cc(S(=O)(=O)NC2CC2)ccc1-c1ccsc1 (10 µM) | 102 |
| NC(=O)[C@H]1CCS[C@@H]2C[C@]3(CCCN3C(=O)Cc3ccc(NC(=O)COc4ccc(Cl)cc4Cl)cc3)C(=O)N12 (10 µM) | 111 |
| O=c1[nH]cc(F)c(=O)[nH]1 [5-fluorouracil] (0.833333 µM) | 102 |
| COc1ccc2nc3c(c(N)c2c1)CCCC3 [7-methoxytacrine] (10 µM) | 64.5 |
| CCCCCCc1ccc(O)cc1O [hexylresorcinol] (10 µM) | 88 |
| CCCCCCCCCCCCCCCC=O [1-hexadecanal] (10 µM) | 100 |
| O=C(NCCNCC(O)COc1ccc(O)cc1)N1CCOCC1 (stereo not given) [xamoterol] (10 µM) | 110 |
| CCCc1ccc(C(=O)O)cc1 [4-propylbenzoic-acid] (10 µM) | 95 |
| Cc1cc(OCC(=O)O)cc(C)c1Cc1ccc(O)c(C(C)C)c1 [sobetirome] (10 µM) | 103 |

| SMILES | SARS-CoV-2 infection rate [%] |
| --- | --- |
| Nc1ccc(C(=O)NCC(=O)O)cc1 [4-aminohippuric-acid] (10 µM) | 108 |
| CCOc1ccc(NC(C)=O)cc1 [phenacetin] (10 µM) | 116 |
| C[C@@H]1C/C=C/C=C/C=C/C=C/[C@H](O[C@@H]2O[C@H](C)[C@@H](O)[C@H](N)[C@@H]2O)C[C@@H]2O[C@](O)(C[C@@H](O)C[C@H]3O[C@@H]3/C=C/C(=O)O1)C[C@H](O)[C@H]2C(=O)O [natamycin] (10 µM) | 108 |
| CC(C)(C)C(=O)C(Oc1ccc(Cl)cc1)n1ccnc1 (stereo not given) [climbazole] (10 µM) | 91.5 |
| CCn1c(-c2nonc2N)nc2cncc(CNC3CCNCC3)c21 (10 µM) | 106 |
| CCOc1ccc(C(=O)OCCN(CC)CC)cc1 [parethoxycaine] (10 µM) | 108 |
| Cc1cc(C)nc(SCC(=O)Nc2ncc(Cc3cccc4ccccc34)s2)n1 (10 µM) | 96.5 |
| CCn1cc(C(=O)O)c(=O)c2cnc(N3CCNCC3)nc21 [pipemidic-acid] (10 µM) | 102 |
| Nc1ncn([C@@H]2O[C@H](CO)[C@@H](O)[C@H]2O)c(=O)n1 [azacitidine] (0.833333 µM) | 100 |
| CCNC(=O)CCC/C=C\C[C@@H]1[C@@H](/C=C/[C@@H](O)CCc2ccccc2)[C@H](O)C[C@@H]1O [bimatoprost] (10 µM) | 103 |
| O=C(O)/C=C/c1ccc(-c2ccc(O)c(C34CC5CC(CC(C5)C3)C4)c2)cc1 [adarotene] (10 µM) | 100 |
| CNC(=O)[C@H](Cc1ccccc1)NC(=O)[C@H](CC(C)C)[C@H](CSc1cccs1)C(=O)NO [batimastat] (10 µM) | 104 |
| OC1(c2ccc(Cl)c(C(F)(F)F)c2)CCN(CCCC(c2ccc(F)cc2)c2ccc(F)cc2)CC1 [penfluridol] (0.833333 µM) | 79 |
| O=C(Oc1ccc(Br)cc1)N1CCN2CCC1CC2 (10 µM) | 92 |
| C#C[C@]1(O)CC[C@H]2[C@@H]3CCC4=CC(=O)CC[C@]4(C)[C@H]3CC[C@@]21C [ethisterone] (10 µM) | 107 |
| Clc1ccc2nsnc2c1NC1=NCCN1 [tizanidine] (10 µM) | 112 |
| CN[C@@H](C)[C@H](O)c1ccccc1 [ephedrine] (10 µM) | 106 |
| C[C@@H](c1ccc2nccn2c1)n1nnc2ncc(-c3cnn(C)c3)nc21 [savolitinib] (10 µM) | 104 |
| CCN(CC)S(=O)(=O)c1ccc(C(=O)O)cc1 [etebenecid] (10 µM) | 105 |
| CCCc1c2oc(C(=O)O)cc(=O)c2cc2c(=O)cc(C(=O)O)n(CC)c12 [nedocromil] (10 µM) | 110 |
